Hit rate of the full screen: of about 69,000 compounds, about 8,600 (12%) showed an effect of 50% or more. The sample as a whole holds a higher share of strong results than the screen did.

The test system of the assay is Plasmodium berghei. Briefly: Screen against P. berghei liver stage (PbLuc), transformed with Luciferase, at 10uM. It counts as functional, HepG2. As to conditions: tested at 10 uM.
Consider `OCCC[C@@H]1CN(c2ncc(Cl)cc2Cl)CC[C@@H]1N1CCOCC1`, for which the INHIBITION is listed as 1.93%. For `O=C(c1ccccn1)N1CCC(c2nc(O)cc(-c3ccncc3)n2)C1` (stereo not drawn) the value was 19.6%; for `Cc1nnc(C(C)NCC2(c3ccc(Cl)cc3)CCOCC2)o1` (stereo not drawn), 11.8%. Regarding `CCCNc1c(NC(=O)NCCCOC)c(=O)oc2ccccc12`, the INHIBITION is listed as -13.6%.

Regarding `CN(Cc1cnc2ccccc2c1)C(=O)C(c1ccccc1F)N(C)C` (stereo not drawn), the INHIBITION was found to be 4.64%. With `CN(C)c1ccc(CCCNC(=O)NCC(O)c2cccs2)cc1` (stereo not drawn) the figure was 60.4%; with `CC(C)n1cc(S(=O)(=O)N2CCSCC2)cn1`, -28.8%. With `CCOCC1CCN(C(=O)C(c2cccc(F)c2)N(C)C)CC1` (stereo not drawn) the figure was 17.5%; with `O=C(CCc1ccc(Cl)cc1)NC1CCN(c2cccc(F)c2)CC1`, 47.3%.

Regarding `O[C@@H]1CN(c2cnc3ccccc3n2)CC[C@H]1c1ccc2c(c1)OCO2`, the INHIBITION is given as 60.1%. For `Cn1cc(S(=O)(=O)Nc2c(F)cccc2N2CCCC2)cn1` the value was -11.9%. For `CCc1nc(NCCCn2cccn2)c2c(n1)c(C)nn2CC`, the INHIBITION is 64%.

`Cc1nn(C)c2c(NCCCn3cccn3)ncnc12`: the INHIBITION is -43.4%. With `CC(C)CC(=O)N1CCC2(CC1)OC(C(N)=O)Cn1ccnc12` (stereo not drawn) the figure was 7.7%; with `C=Cc1ccc(C(=O)N2CCCC(Nc3ccc(F)cc3)C2)cc1` (stereo not drawn), 36.8%; with `Cc1cc2c(cc1Cl)C=CC1(CCN(CC(=O)N3CCCC3)CC1)O2`, 85.5%. With `COCC(=O)N1CCC(c2c(C(=O)N(C)C)sc3ncccc23)C1` (stereo not drawn) the figure was 9.54%. For `CCN1CCN(c2ncc(-c3cc(C)no3)c(-c3ccco3)n2)CC1` the value was 11.5%; for `Cc1ccc(C(=O)NC(CN2CCCC2=O)c2ccccc2)cn1` (stereo not drawn), 15.3%. Take `OC1(CN2CCCC2)COCCN(c2nnc(-c3ccccc3)s2)C1` (stereo not drawn): the INHIBITION is reported as 26.6%. For `CNc1cnc(CC2COCCN(Cc3ccccc3)C2)cn1` (stereo not drawn) the value was 9.05%; for `CSc1nsc(NC(=O)N2CCc3ccccc3C2)n1`, 16.5%. With `CC(C(=O)Nc1ccc(N2CCCCC2)nc1)n1cncn1` (stereo not drawn) the figure was 28.8%. Turning to `Cc1cn2c(n1)CCC(NC(=O)CCCOCc1ccccc1)C2` (stereo not drawn), the INHIBITION worked out at 53.4%. With `Cc1ccc(-c2cc(N)c(=O)n(CC(=O)NCC3CCCCC3)n2)s1` the figure was 39.2%; with `Cc1cc(C(=O)NCCN2CCCc3ccccc32)[nH]n1`, 48.8%; with `Cc1occc1C(=O)N1CCn2c(COCC3CC3)cnc2C1C` (stereo not drawn), 39.3%. On to `CN1CCC(NC(=O)[C@H]2CC[C@@H]3[C@@H](CCN3c3ncccn3)O2)CC1`, for which the INHIBITION was found to be 18.5%.

In the case of `Cc1cnn(-c2cccc(N3CCCC3)n2)c1`, the INHIBITION came out at 30.3%. For `CN(C)S(=O)(=O)c1ccc(CN2CCCC2c2cccs2)o1` (stereo not drawn) the value was 22.3%; for `COc1ccc(-c2cn3c(n2)CO[C@@H](CNCc2ccccn2)C3)cc1`, 66.9%; for `COc1ccccc1OCC(=O)NS(=O)(=O)c1ccc(Cl)s1`, 31.3%.

Take `COc1ccc2c(c1)OCC(CNC(=O)c1ccc3[nH]nnc3c1)C2` (stereo not drawn): the INHIBITION amounted to 4.52%.

As to `CCc1nc(CN(C)CC(=O)NC(C)C)cs1`, the INHIBITION was determined as 14.8%. As for `COc1cc(-c2cnnc(NCCCOC(C)C)n2)cc(OC)c1OC`, the INHIBITION stood at 57.9%.

`Cc1ccc2oc(CNC(C)c3nnc4n3CCCC4)cc2c1` (stereo not drawn): the INHIBITION was determined as 50.1%. For `Cc1ncccc1NC(=O)[C@@H]1C[C@@H]2CCN(Cc3cccs3)C[C@H]2O1` the value was 8.93%; for `O=C(NCc1ccccc1F)NCC(O)c1cccc(F)c1` (stereo not drawn), -24.3%. In the case of `CCc1c(C)sc2c1c(N)nc(=O)n2CCCN(C)C`, the INHIBITION is given as -11.9%. For `c1cc(CN2CC[C@H]3C[C@H](c4nc(C5CC5)cs4)O[C@@H]3C2)ccn1` the value was 67.5%; for `O=C(C1CCOC1)N1Cc2ccccc2OC2(CCOCC2)C1` (stereo not drawn), 12.8%.

Consider `Cc1nc2cc(-c3nccn3C)nn2c(N2CCC(O)CC2)c1C`, for which the INHIBITION is 12.3%. Take `O=C(c1cocn1)N1C[C@@H]2CN(Cc3ccco3)CCO[C@@H]2C1`: the INHIBITION turned out to be 63%.

Regarding `CCN(c1ccc(C(=O)NCCCN2CCOCC2)cc1)S(=O)(=O)CC`, the INHIBITION is listed as -0.79%. With `CCN(Cc1ccc2c(c1)OCO2)c1ncc(S(N)(=O)=O)s1` the figure was 27.5%; with `Cc1nnc([C@@H]2C[C@H]3CN(C(=O)c4c(C)noc4C)C[C@H]3O2)[nH]1`, 12.7%. With `COc1cc2cc(C)c(SCCN3CCCCC3)nc2cc1OC` the figure was 51.7%. For `Cc1ccc(CNC2CCCc3c2cnn3Cc2ccccc2)s1` (stereo not drawn) the value was 60.9%.

With `COc1ccc(-n2nnnc2C(C)(C)Nc2ccc(C)cc2C)cc1`, the INHIBITION is 77.7%. On to `Cc1nc(NCC2CC2)nc2c1COCC21CCNC1` (stereo not drawn), for which the INHIBITION is on record as 38.1%. As for `COc1ccc(CNCC(C)Oc2ccccn2)cc1` (stereo not drawn), the INHIBITION was -30.8%. With `CN1CCN([C@@H]2CCN(Cc3cccc(-n4cccn4)c3)C[C@H]2O)CC1` the figure was 22.9%. With `O=C(NCCC1CCCCO1)c1cc(COc2cncc(Cl)c2)on1` (stereo not drawn) the figure was 59.3%; with `O=C(C1CCOCC1)N1CC[C@@H](O)[C@@H]1Cc1ccncc1`, -2.35%; with `CCOCCNS(=O)(=O)c1cc(C)c2nc(O)cc(C)c2c1`, 16.3%.

As to `Cc1nccn1CCCN1CCCC(c2ccccc2)C1` (stereo not drawn), the INHIBITION was found to be 49.4%. For `CCCC(=O)N1CCC(c2ncc3c(n2)CCNC3)CC1`, the INHIBITION turned out to be -28.6%.

As to `Cc1noc(C)c1CN(C)C(=O)Cn1c(=O)n(C)c2ccccc21`, the INHIBITION is on record as 26.8%. For `O=C(Cc1c[nH]c2ccccc12)N1CCC(Nc2cccnc2)CC1` the value was -12.2%. With `O=C(CCCOc1ccc(F)cc1F)N1CCCC(n2cccn2)C1` (stereo not drawn) the figure was 11.4%. With `CCSCCC(=O)NS(=O)(=O)c1ccc2c(c1)OCCO2` the figure was 41.9%. `Cc1nc(-c2ccc(Cl)s2)sc1C(=O)NCCCC(N)=O`: the INHIBITION is listed as -102.2%.

With `CNC(=O)c1ccc(C(=O)N2CCCC2c2c(C)nn(C)c2C)cn1` (stereo not drawn), the INHIBITION was 31.2%. `CS(=O)(=O)CCN1C[C@H](NC(=O)c2cnc(O)cn2)[C@@H](C2CC2)C1`: the INHIBITION is listed as -3.43%. For `CC(C)Oc1cccc(CNC(=O)N2CCC(N3CC=CC3)C2)c1` (stereo not drawn) the value was 16.1%. With `Cc1cnn(CC(C)NCC(=O)Nc2ccc(Cl)cn2)c1` (stereo not drawn) the figure was -100%.

Regarding `CC1=NOC2(CCN(Cc3c[nH]c4ccccc34)CC2)C1`, the INHIBITION is 43.3%.

In the case of `CCCc1ccc(OC23CCCN(CC2)C3)c(OC)c1` (stereo not drawn), the INHIBITION is on record as 14.9%. For `N#Cc1cccc(CN2CC3(CCCCN3c3cncnc3)CC2=O)c1` (stereo not drawn) the value was 27.5%. For `Cc1cnc(CC2COCCN(C(=O)c3cncs3)C2)cn1` (stereo not drawn) the value was 21.5%; for `O=C1CCC2(CCCN(C(=O)NCc3ccccc3)CC2)N1` (stereo not drawn), 8.74%. For `Cc1nc(COC(=O)c2cccc3c2OCCO3)no1` the value was 70.1%; for `CCn1cc(S(=O)(=O)N2CCC(C3CCCCN(C)C3=O)CC2)c(C)n1` (stereo not drawn), 37.1%; for `CC(=O)N1CCC2(CC1)CNc1ccc(F)cc12`, 36.2%. Regarding `c1csc(CN2CCCN(c3ncnc4[nH]ccc34)CC2)c1`, the INHIBITION was 38.4%. With `CCNC(=O)[C@@H]1C[C@@H](NC(=O)c2ccc(C#N)cc2)CN1CCCSC` the figure was -14.3%; with `CC(O)CN(C)c1cc(C(F)(F)F)nc(-c2cccnc2)n1` (stereo not drawn), 16.6%.

In the case of `COc1ccc(C(=O)NC2CC2)c(OC2CCN(CCCSC)CC2)c1`, the INHIBITION was determined as 60.3%.

These data come from ChEMBL document CHEMBL4513216, “Probing the Open Global Health Chemical Diversity Library for Multistage-Active Starting Points for Next-Generation Antimalarials” (ACS Infect Dis, 2020).
